Data as given in PubChem BioAssay (NCATS).
Results filed as inconclusive are left out. Calls of active or inactive are those of the source. Calls follow the shape of the dose curve; as a rule, active = well fitted curve in the direction sought with a large enough effect; inconclusive = small, poorly fitted or top-dose-only effect, or another doubt; inactive = no such curve, though single readings can be large; an effect the other way counts as inactive or inconclusive.

Key:
CRL-7250 = normal cell line; assay: Cytotoxic Profiling of Annotated Libraries Using Quantitative High-Throughput Screening (AID 1296008); settings: Five cell lines viability, CellTiter-Glo ATP luminescence, 48-72 h; max response: hits give low values; also: nearly all actives have a fitted effect of over 60% in size; as to max response: % is scaled to controls: 0 for no effect and ±100 for the full control effect
Method in brief: (§1)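 Cells exposed to compounds for 48 or 72 hr at 37 degrees Celsius. Viability read as ATP-coupled luminescence with CellTiter-Glo after 10 min at room temperature.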

HEK293 = assay: as above; settings: Five cell lines viability, CellTiter-Glo ATP luminescence, 48-72 h; max response: hits give low values
Method in brief: as §1

HaCat [1] = assay: as above; settings: Five cell lines viability, CellTiter-Glo ATP luminescence, 48-72 h; max response: hits give low values
Method in brief: as §1

KB-3-1 = assay: as above; settings: Five cell lines viability, CellTiter-Glo ATP luminescence, 48-72 h; max response: hits give low values
Method in brief: as §1

NIH3T3 [2] = assay: as above; settings: Five cell lines viability, CellTiter-Glo ATP luminescence, 48-72 h; max response: hits give low values
Method in brief: as §1

HACAT [3] = assay: qHTS assay to identify novel small-molecules to repurpose for Merkel cell carcinoma treatment (AID 1296009); settings: MCC and control cell lines, CellTiter-Glo viability, 72 h; at 44.8 µM (top of the series) unless noted; also: nearly all actives have a fitted effect of over 60% in size
Method in brief: (§2)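 Cells were treated for 72 hr at 37 degree celsius with compounds in 8- or 11-point dose response. Viability was read by CellTiter-Glo luminescence, normalized to no-cell (cytotoxicity) and DMSO controls.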

NIH3T3 [4] = assay: as above; settings: MCC and control cell lines, CellTiter-Glo viability, 72 h; at 44.8 µM (top of the series) unless noted
Method in brief: as §2

C33A = assay: Primary qHTS to identify gynecologic anti-cancer compounds using libraries of approved drugs and bioactive compounds (AID 1345084); settings: Gynecologic cancer cell panel viability, ATPlite luminescence, 48 h; series mostly up to 57.5 µM; also: % is scaled to controls: 0 for no effect and ±100 for the full control effect; nearly all actives have a fitted effect of over 55% in size
Method in brief: (§3)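 In this quantitative HTS, cell killing is estimated from loss of ATP-dependent luciferase light. Cells see five compound concentrations over a 48 h exposure.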

CAOV3 = assay: as above; settings: Gynecologic cancer cell panel viability, ATPlite luminescence, 48 h; series mostly up to 57.5 µM
Method in brief: as §3

CASKI = assay: as above; settings: Gynecologic cancer cell panel viability, ATPlite luminescence, 48 h; series mostly up to 57.5 µM
Method in brief: as §3

Es-2 = assay: as above; settings: Gynecologic cancer cell panel viability, ATPlite luminescence, 48 h; series mostly up to 57.5 µM
Method in brief: as §3

HeLa = assay: as above; settings: Gynecologic cancer cell panel viability, ATPlite luminescence, 48 h; series mostly up to 57.5 µM
Method in brief: as §3

Hek293T = assay: as above; settings: Gynecologic cancer cell panel viability, ATPlite luminescence, 48 h, control line for the selectivity index; series mostly up to 57.5 µM
Method in brief: as §3

JEG-3 = assay: as above; settings: Gynecologic cancer cell panel viability, ATPlite luminescence, 48 h; series mostly up to 57.5 µM
Method in brief: as §3

OV90 = assay: as above; settings: Gynecologic cancer cell panel viability, ATPlite luminescence, 48 h; series mostly up to 57.5 µM
Method in brief: as §3

C=C1CC/C=C(/CO)C(=O)C[C@@H]2[C@@H]1C[C@@]2(C)COC(C)=O
inactive: outcome (CRL-7250) | max response (HEK293) -4.3% | outcome (HaCat [1]) | max response (KB-3-1) 5.17% | outcome (NIH3T3 [2]) | outcome (HACAT [3]) | outcome (NIH3T3 [4]) | Potency (C33A) | Potency (CAOV3) | outcome (CASKI) | Potency (Es-2) | Potency (HeLa) | Potency (Hek293T) | Potency (JEG-3) | Potency (OV90)

CC12CC(O)C(O)C=C1c1cc(O)cc(O)c1C(=O)O2 (stereo not given)
inactive: max response (CRL-7250) -7.12% | max response (HEK293) -7.31% | outcome (HaCat [1]) | outcome (KB-3-1) | outcome (NIH3T3 [2]) | outcome (HACAT [3]) | outcome (NIH3T3 [4]) | Potency (C33A) | Potency (CAOV3) | outcome (CASKI) | Potency (Es-2) | Potency (HeLa) | Potency (Hek293T) | Potency (JEG-3) | Potency (OV90)

CCc1nnc(NS(=O)(=O)c2ccc(NC(=S)NC(=O)/C=C/c3ccc(F)cc3)cc2)s1
inactive: outcome (CRL-7250) | max response (HEK293) -0.631% | outcome (HaCat [1]) | outcome (KB-3-1) | outcome (NIH3T3 [2]) | outcome (HACAT [3]) | outcome (NIH3T3 [4]) | Potency (C33A) | Potency (CAOV3) | outcome (CASKI) | Potency (Es-2) | Potency (HeLa) | Potency (Hek293T) | Potency (JEG-3) | Potency (OV90)

COc1cc(C)c(C(=O)NC2C(C)OC(OC3CCC(C)C4C3C=C(C)C3/C(C)=C\CC/C(C)=C/C5(C)C=C(C(=O)O)C(C)CC56OC(=O)/C(=C(\O)C34C)C6=O)C(O)C2(C)O)c(O)c1 (stereo not given)
inactive: max response (CRL-7250) -0.565% | max response (HEK293) -0.938% | outcome (HaCat [1]) | max response (KB-3-1) -0.929% | outcome (NIH3T3 [2]) | outcome (HACAT [3]) inactive [at 9.27 µM] | outcome (NIH3T3 [4]) inactive [at 9.27 µM] | activity change, negative = cytotoxicity (C33A) 8.62% [at 11.6 µM] | activity change, negative = cytotoxicity (CAOV3) 11.9% [at 11.6 µM] | activity change, negative = cytotoxicity (CASKI) 23.4% [at 11.6 µM] | activity change, negative = cytotoxicity (Es-2) -2.46% [at 11.6 µM] | activity change, negative = cytotoxicity (HeLa) 2.6% [at 11.6 µM] | activity change, negative = cytotoxicity (Hek293T) 9.94% [at 11.6 µM] | activity change, negative = cytotoxicity (JEG-3) 4.16% [at 11.6 µM] | activity change, negative = cytotoxicity (OV90) 6.29% [at 11.6 µM]

C/C=C1\[C@H](O[C@@H]2O[C@H](CO)[C@@H](O)[C@H](O)[C@H]2O)OC=C(C(=O)O)[C@H]1CC(=O)OCCc1ccc(O)cc1
inactive: max response (CRL-7250) -6.03% | max response (HEK293) -5.51% | outcome (HaCat [1]) | max response (KB-3-1) -0.266% | outcome (NIH3T3 [2]) | outcome (HACAT [3]) inactive [at 17.4 µM] | outcome (NIH3T3 [4]) inactive [at 17.4 µM] | Potency (C33A) | Potency (CAOV3) | outcome (CASKI) | Potency (Es-2) | Potency (HeLa) | Potency (Hek293T) | Potency (JEG-3) | Potency (OV90)

CC(C)NC(=O)c1ccc(C#Cc2ccncc2)cn1
inactive: max response (CRL-7250) -8.3% | max response (HEK293) -19.1% | outcome (HaCat [1]) | outcome (KB-3-1) | outcome (NIH3T3 [2]) | outcome (HACAT [3]) | outcome (NIH3T3 [4]) | Potency (C33A) | Potency (CAOV3) | outcome (CASKI) | Potency (Es-2) | Potency (HeLa) | Potency (Hek293T) | Potency (JEG-3) | Potency (OV90)

CCC(C)C(=O)OC[C@H]1O[C@H](O[C@H]2O[C@H](CO)[C@@H](O)[C@H](O)[C@H]2O)[C@H](O)[C@@H](O)[C@@H]1O (stereo not given in full)
inactive: outcome (CRL-7250) | max response (HEK293) 0.11% | outcome (HaCat [1]) | max response (KB-3-1) 6.74% | outcome (NIH3T3 [2]) | outcome (HACAT [3]) inactive [at 17.4 µM] | outcome (NIH3T3 [4]) inactive [at 17.4 µM] | Potency (C33A) | Potency (CAOV3) | outcome (CASKI) | Potency (Es-2) | Potency (HeLa) | Potency (Hek293T) | Potency (JEG-3) | Potency (OV90)

CC1(C)C2CC[C@@]34CC(CC[C@H]3[C@]2(C)CC[C@@H]1O[C@@H]1O[C@H](CO)[C@@H](O)[C@H](O)[C@H]1O)[C@](C)(O)C4 (stereo not given in full)
inactive: max response (CRL-7250) -8.76% | max response (HEK293) 0.264% | outcome (HaCat [1]) | max response (KB-3-1) 8.52% | outcome (NIH3T3 [2]) | outcome (HACAT [3]) inactive [at 17.4 µM] | outcome (NIH3T3 [4]) inactive [at 17.4 µM] | Potency (C33A) | Potency (CAOV3) | outcome (CASKI) | Potency (Es-2) | Potency (HeLa) | Potency (Hek293T) | Potency (JEG-3) | Potency (OV90)

CCC(C)C1NC(=O)C2C(C)CCN2C(=O)C(CC(O)CO)OC(=O)CCNC(=O)C(C)N(C)C(=O)C(C(C)C)N(C)C1=O (stereo not given)
inactive: max response (CRL-7250) -3.99% | max response (HEK293) -0.256% | outcome (HaCat [1]) | max response (KB-3-1) 0.529% | outcome (NIH3T3 [2]) | outcome (HACAT [3]) inactive [at 17.4 µM] | outcome (NIH3T3 [4]) inactive [at 17.4 µM] | Potency (C33A) | Potency (CAOV3) | outcome (CASKI) | Potency (Es-2) | Potency (HeLa) | Potency (Hek293T) | Potency (JEG-3) | Potency (OV90)

C=C1C(=O)O[C@@H]2CC(C)=C([C@@H](C)CCCOC(C)=O)[C@@H](O)[C@H]12
inactive: max response (CRL-7250) 0.455% | max response (HEK293) 1.32% | outcome (HaCat [1]) | max response (KB-3-1) 6.41% | outcome (NIH3T3 [2]) | outcome (HACAT [3]) | outcome (NIH3T3 [4]) | Potency (C33A) | Potency (CAOV3) | outcome (CASKI) | Potency (Es-2) | Potency (HeLa) | Potency (Hek293T) | Potency (JEG-3) | Potency (OV90)

CC1(O)CC(O)C2C(C(=O)O)=COC(OC3OC(CO)C(O)C(O)C3OC(=O)/C=C/c3ccc(O)cc3)C21 (stereo not given)
inactive: max response (CRL-7250) 2.15% | max response (HEK293) 1.1% | outcome (HaCat [1]) | max response (KB-3-1) 6.91% | outcome (NIH3T3 [2]) | outcome (HACAT [3]) inactive [at 17.4 µM] | outcome (NIH3T3 [4]) inactive [at 17.4 µM] | Potency (C33A) | Potency (CAOV3) | outcome (CASKI) | Potency (Es-2) | Potency (HeLa) | Potency (Hek293T) | Potency (JEG-3) | Potency (OV90)
